# Experimental data reported in the supplement of paper PMC8728848.
# The entries come from a sample that favours the strongest signals as a whole.
# Key:
# Test in all cases: glycan array binding signal (z-score within array); higher = stronger binding
# Conditions in all cases: glycan notation: IUPAC condensed, linker removed
# [1] = target: Fuc(a1-2)Gal(b1-4)GlcNAc(b1-2)Man
# In short: (§1)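 Glycan array data came from 3228 arrays in the Consortium for Functional Glycomics database, and only arrays with an available protein sequence were kept. Glycan names were put into IUPAC-condensed notation, and columns mapping to the same glycan were averaged. The binding signal is a within-array Z-score, averaged across arrays of one protein sequence run at different concentrations or buffers and across linkers. A negative Z-score can be read as non-binding.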
# [2] = target: Fuc(a1-2)[Gal(a1-3)]Gal(b1-3)GalNAc(b1-3)Gal(a1-4)Gal(b1-4)Glc
# In short: as §1
# [3] = target: Fuc(a1-2)[GalNAc(a1-3)]Gal(b1-4)GlcNAc(b1-2)Man(a1-3)[Fuc(a1-2)[GalNAc(a1-3)]Gal(b1-4)GlcNAc(b1-2)Man(a1-6)]Man(b1-4)GlcNAc(b1-4)[Fuc(a1-6)]GlcNAc
# In short: as §1
# [4] = target: Fuc(a1-3)[Gal3S(b1-4)]Glc
# In short: as §1
# [5] = target: Fuc(a1-3)[GalNAc(b1-4)]GlcNAc6S
# In short: as §1
# Fuc(b1-3)GlcNAc = target: Fuc(b1-3)GlcNAc
# In short: as §1
# [6] = target: Gal(a1-3)Gal(b1-4)GlcNAc(b1-2)Man(a1-3)[Gal(a1-3)Gal(b1-4)GlcNAc(b1-2)Man(a1-6)]Man(b1-4)GlcNAc(b1-4)GlcNAc
# In short: as §1
# [7] = target: Gal(a1-3)Gal(b1-4)[Fuc(a1-3)]GlcNAc(b1-2)Man(a1-3)[Gal(a1-3)Gal(b1-4)[Fuc(a1-3)]GlcNAc(b1-2)Man(a1-6)]Man(b1-4)GlcNAc(b1-4)GlcNAc
# In short: as §1
# [8] = target: Gal(a1-4)Gal(b1-3)GlcNAc(b1-2)Man(a1-3)[Gal(a1-4)Gal(b1-3)GlcNAc(b1-2)Man(a1-6)]Man(b1-4)GlcNAc(b1-4)GlcNAc
# In short: as §1
# [9] = target: Gal(a1-4)Gal(b1-4)GlcNAc(b1-2)Man(a1-3)[Gal(a1-4)Gal(b1-4)GlcNAc(b1-2)Man(a1-6)]Man(b1-4)GlcNAc(b1-4)GlcNAc
# In short: as §1
# Gal(b1-3)GalNAc = target: Gal(b1-3)GalNAc
# In short: as §1
# [10] = target: Gal(b1-3)GalNAc(b1-4)Gal(b1-4)Glc
# In short: as §1
# [11] = target: Gal(b1-3)GlcNAc(a1-3)Gal(b1-4)GlcNAc
# In short: as §1
# Gal(b1-3)GlcNAc(b1-2)Man = target: Gal(b1-3)GlcNAc(b1-2)Man
# In short: as §1
# [12] = target: Gal(b1-3)GlcNAc(b1-2)Man(a1-3)[Gal(b1-3)GlcNAc(b1-2)Man(a1-6)]Man(b1-4)GlcNAc(b1-4)GlcNAc
# In short: as §1
# [13] = target: Gal(b1-3)GlcNAc(b1-3)Gal(b1-3)GlcNAc
# In short: as §1
# [14] = target: Gal(b1-4)GalNAc(a1-3)[Fuc(a1-2)]Gal(b1-4)GlcNAc
# In short: as §1
# [15] = target: Gal(b1-4)GlcNAc(b1-2)Man(a1-3)[Gal(b1-4)GlcNAc(b1-2)Man(a1-6)]Man(b1-4)GlcNAc(b1-4)GlcNAc
# In short: as §1
# [16] = target: Gal(b1-4)GlcNAc(b1-2)Man(a1-3)[GlcNAc(b1-2)Man(a1-6)]Man(b1-4)GlcNAc(b1-4)GlcNAc
# In short: as §1
# [17] = target: Gal(b1-4)GlcNAc(b1-2)Man(a1-3)[Man(a1-6)]Man(b1-4)GlcNAc(b1-4)GlcNAc
# In short: as §1
# [18] = target: Gal(b1-4)GlcNAc(b1-2)Man(a1-6)[GlcNAc(b1-2)Man(a1-3)]Man(b1-4)GlcNAc(b1-4)GlcNAc
# In short: as §1
# [19] = target: Gal(b1-4)GlcNAc(b1-3)Gal(b1-4)GlcNAc(b1-2)[Gal(b1-4)GlcNAc(b1-3)Gal(b1-4)GlcNAc(b1-6)]Man(a1-6)[Gal(b1-4)GlcNAc(b1-3)Gal(b1-4)GlcNAc(b1-2)Man(a1-3)]Man(b1-4)GlcNAc(b1-4)[Fuc(a1-6)]GlcNAc
# In short: as §1
# [20] = target: Gal(b1-4)GlcNAc(b1-3)Gal(b1-4)GlcNAc(b1-3)[Gal(b1-4)GlcNAc(b1-3)Gal(b1-4)GlcNAc(b1-6)]GalNAc
# In short: as §1
# Gal4S(b1-4)GlcNAc = target: Gal4S(b1-4)GlcNAc
# In short: as §1
# Gal6S(b1-4)Glc6S = target: Gal6S(b1-4)Glc6S
# In short: as §1
# GalNAc(a1-3)Gal = target: GalNAc(a1-3)Gal
# In short: as §1
# [21] = target: GalNAc(a1-3)GalNAc(b1-3)Gal(a1-4)Gal(b1-4)Glc
# In short: as §1
# [22] = target: GalNAc(b1-4)GlcNAc(b1-2)Man(a1-3)[GalNAc(b1-4)GlcNAc(b1-2)Man(a1-6)]Man(b1-4)GlcNAc(b1-4)GlcNAc
# In short: as §1
# GalNAc3S(b1-4)GlcNAc = target: GalNAc3S(b1-4)GlcNAc
# In short: as §1
# GalNAc6S(b1-4)GlcNAc = target: GalNAc6S(b1-4)GlcNAc
# In short: as §1
binder,measurement,setting,value
GNL (Galanthus nivalis) (protein) MGHHHHHHHHYGTLENGHWLMVGMSIFSKDRTVELRMQDDGKLAIYYNDHCAWQSTAQQVNNAKGAVMQGDGNFCIYDKNGKATWHTNTAAPSGDSHTFVSVQDDGNLVLYKNNGATPIWSSKSNK,glycan array binding signal (z-score),[1],-0.231
same,glycan array binding signal (z-score),[2],-0.172
same,glycan array binding signal (z-score),[3],-0.207
same,glycan array binding signal (z-score),[4],-0.237
same,glycan array binding signal (z-score),[5],-0.181
same,glycan array binding signal (z-score),Fuc(b1-3)GlcNAc,-0.156
same,glycan array binding signal (z-score),[6],3.44
same,glycan array binding signal (z-score),[7],-0.054
same,glycan array binding signal (z-score),[8],4.92
same,glycan array binding signal (z-score),[9],5.71
same,glycan array binding signal (z-score),Gal(b1-3)GalNAc,-0.233
same,glycan array binding signal (z-score),[10],-0.061
same,glycan array binding signal (z-score),[11],-0.174
same,glycan array binding signal (z-score),Gal(b1-3)GlcNAc(b1-2)Man,-0.16
same,glycan array binding signal (z-score),[12],4.54
same,glycan array binding signal (z-score),[13],-0.228
same,glycan array binding signal (z-score),[14],-0.257
same,glycan array binding signal (z-score),[15],4.76
same,glycan array binding signal (z-score),[16],3.92
same,glycan array binding signal (z-score),[17],10.9
same,glycan array binding signal (z-score),[18],7.59
same,glycan array binding signal (z-score),[19],-0.241
same,glycan array binding signal (z-score),[20],-0.222
same,glycan array binding signal (z-score),Gal4S(b1-4)GlcNAc,-0.212
same,glycan array binding signal (z-score),Gal6S(b1-4)Glc6S,-0.207
same,glycan array binding signal (z-score),GalNAc(a1-3)Gal,-0.25
same,glycan array binding signal (z-score),[21],-0.305
same,glycan array binding signal (z-score),[22],-0.248
same,glycan array binding signal (z-score),GalNAc3S(b1-4)GlcNAc,-0.219
same,glycan array binding signal (z-score),GalNAc6S(b1-4)GlcNAc,-0.21
